Test results: the supplement of paper PMC8253809
Where “and” joins values, the source holds several entries; their conditions need not be identical. Equal entries are not always repeated.

Assays:
Assay in all cases: growth inhibition (% activity, log2 RLU normalised to DMSO / staurosporine); higher = more growth inhibition
Conditions in all cases: 33 µM
[1] = system: DIPGX29 (H3.3 K27M diffuse intrinsic pontine glioma line)
In short: (§1)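 In triplicate, pHGG cell lines and H9-derived neural stem cells were treated for 7 days at 37 °C, 5% CO2 with approved drugs at a single final concentration of about 33 μM, added by pin tool. CellTiter-Glo luminescence, after log2 transformation, was normalised on each plate to % activity between solvent and positive control wells. Growth inhibition is reported as the median across replicates.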

[2] = system: DIPGX37 (H3.3 K27M diffuse intrinsic pontine glioma line)
In short: as §1

[3] = system: DIPGX7 (H3.3 K27M diffuse intrinsic pontine glioma line)
In short: as §1

[4] = system: DIPGX9 (diffuse intrinsic pontine glioma line)
In short: as §1

[5] = system: HGGX39 (paediatric high-grade glioma line)
In short: as §1

[6] = system: HGGX6 (H3.3 G34R paediatric high-grade glioma line)
In short: as §1

[7] = system: HNSC
In short: as §1

[8] = system: SUDIPGIV (diffuse intrinsic pontine glioma line)
In short: as §1

[9] = system: SUDIPGVI (diffuse intrinsic pontine glioma line)
In short: as §1

[10] = system: SUDIPGXIII (diffuse intrinsic pontine glioma line)
In short: as §1

Row | Compound | growth inhibition [1] | growth inhibition [2] | growth inhibition [3] | growth inhibition [4] | growth inhibition [5] | growth inhibition [6] | growth inhibition [7] | growth inhibition [8] | growth inhibition [9] | growth inhibition [10]
1 | CC(=O)Oc1ccccc1C(=O)Nc1ncc([N+](=O)[O-])s1 | 0.503% | 4.15% | 3.15% | 1.52% | 3.31% | 1.98% | 7.17% | 3.07% | 1.06% | 63.6%
2 | CCCC(CCC)C(=O)O | -0.377% and 2.62% | 2.62% and 1.47% | 0.168% and 0.662% | -1.7% and -0.864% | 1.15% and -1.14% | -4.05% and -2.44% | 2.37% and 0.244% | 1.52% and 0.0625% | 0.818% and -1.61% | 0.746% and 0.431%
3 | CCOC(=O)N1CCC(=C2c3ccc(Cl)cc3CCc3cccnc32)CC1 | 2.36% | 3.66% | 1.58% | 1.03% | 1.57% | 1.37% | 5.38% | 3.97% | 1.47% | 0.514%
4 | CC(=O)O[C@]1(C(C)=O)CC[C@H]2[C@@H]3C=C(C)C4=CC(=O)CC[C@]4(C)[C@H]3CC[C@@]21C | 0.869% | 1.56% | 2.71% | 1.56% | -0.284% | -3.03% | -2.32% | -1.52% | -0.924% | 1.41%
5 | O=C1NCC2(CCN(CCc3ccccc3)CC2)O1 | 0.324% | -0.568% | 0.908% | 1.98% | 1.24% | 0.472% | -0.511% | -1.95% | 0.357% | 0.871%
6 | CC(CCc1ccc(O)cc1)NCC(O)c1ccc(O)cc1 (stereo not given) | -1.35% | 0.666% | -1% | 0.398% | 3.25% | -2.19% | 5.04% | 2.35% | 2.3% | 0.356%
7 | Clc1ccc(C(Cn2ccnc2)OCc2c(Cl)cccc2Cl)c(Cl)c1 (stereo not given) | 2.72% | 3.03% | 3.97% | 3.76% | 8.33% | 5.87% | 4.09% | 11.2% | 2.55% | 10.5%
8 | CC1(C)S[C@@H]2[C@H](NC(=O)[C@H](NC(=O)N3CCN(S(C)(=O)=O)C3=O)c3ccccc3)C(=O)N2[C@H]1C(=O)O | -1.26% | 0.368% | -0.979% | -1.9% | -0.656% | -0.1% | -2.17% | 0.286% | -2.19% | 2.64%
9 | CCOC(=O)c1ccc(C#Cc2ccc3c(c2)C(C)(C)CCS3)nc1 | 3.83% | -0.285% | 6.1% | 9.38% | 8.54% | 6.5% | 6.59% | 8.53% | 4.1% | 1.82%
10 | O=C1CC[C@@H](C(=O)N2CSC[C@H]2C(=O)O)N1 | 2.29% | 1.19% | 1.62% | 1.89% | 3.63% | 2.97% | 2.12% | 1.86% | 2.32% | -0.296%
11 | Cc1nnc(C(C)C)n1C1C[C@H]2CC[C@@H](C1)N2CC[C@H](NC(=O)C1CCC(F)(F)CC1)c1ccccc1 (stereo in doubt) | 0.752% | 1.42% | 6.87% | 1.45% | 1.14% | -3.69% | 45.9% | -0.251% | -0.429% | -1.27%
12 | CS(=O)(=O)c1ccc([C@@H](O)[C@@H](CO)NC(=O)C(Cl)Cl)cc1 | 7.76% | 3.94% | 4.74% | 7.6% | 16.3% | 5.24% | 15.1% | 35% | 5.62% | 20%
13 | COc1ccccc1N1CCN(CCCNc2cc(=O)n(C)c(=O)n2C)CC1 | -0.448% | 2.3% | -0.071% | 0.0185% | 0.367% | 0.543% | 0.25% | -1.07% | -1.77% | 1.17%
14 | CCCCOc1ccc(OCCCN2CCOCC2)cc1 | 5.55% | 2.14% | 14.7% | 1.12% | 8.05% | 7.63% | 5.68% | 1.4% | 1.31% | 1.81%
15 | CCN(CC)CCNC(C(=O)OCCC(C)C)c1ccccc1 (stereo not given) | 2% | -0.0996% | 4.26% | 1.08% | 0.0597% | 0.247% | 74.6% | 1.14% | -6.42% | 2.01%
16 | OC(CCN1CCCCC1)(c1ccccc1)c1ccccc1 | -0.46% | 1.3% | -0.768% | -0.762% | -0.68% | 0.348% | -1.66% | -1.24% | 0.131% | 1.07%
17 | CC(=O)CCCCn1c(=O)c2c(ncn2C)n(C)c1=O | 0.465% | 1.18% | 0.88% | 0.578% | 2.34% | 2% | 1.61% | -0.648% | 2.85% | 0.487%
18 | Cc1cn([C@H]2C[C@H](N=[N+]=[N-])[C@@H](CO)O2)c(=O)[nH]c1=O | 3.15% | 3.86% | 4.01% | 3.46% | 5.5% | 1.53% | 10.3% | 3.31% | 3.71% | -0.807%
